The supplement of paper PMC11732987, “Enantioselective OTUD7B fragment discovery through chemoproteomics screening and high-throughput optimisation” (Communications Chemistry, 2025)

Key:
Assay in all cases: log2 ratio of Biotin-Ahx-Ub-VS probe labelling (fragment/DMSO); higher = less target engagement (more negative = stronger competition), active = hit call of the paper (q ≤ 0.05, log2 ratio ≤ -1)
Conditions in all cases: compound concentration: 200 uM; treatment time: 3 h
OTUD6B = target: T1, OTUD6B (UniProt Q8N6M0)
T1 sequence (whole entry): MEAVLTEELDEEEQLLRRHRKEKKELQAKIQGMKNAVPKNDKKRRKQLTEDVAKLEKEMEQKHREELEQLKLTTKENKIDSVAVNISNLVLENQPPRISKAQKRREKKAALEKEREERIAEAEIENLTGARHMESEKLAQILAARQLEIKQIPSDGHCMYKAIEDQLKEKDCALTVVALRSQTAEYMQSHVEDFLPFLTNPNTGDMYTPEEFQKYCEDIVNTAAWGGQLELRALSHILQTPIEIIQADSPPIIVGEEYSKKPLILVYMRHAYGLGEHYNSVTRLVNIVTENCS
Outline: (§1)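 Labelling with Biotin-Ahx-Ub-VS (0.5 µM final, 1 h) followed a 3 h triplicate treatment of HEK293T lysate (495 µg per sample, Tris/CHAPS/IGEPAL buffer with protease inhibitors) with fragment at 200 µM or vehicle. Labelled DUBs were NeutrAvidin-enriched, digested with LysC and trypsin, and run by diaPASEF LC-MS/MS. The values, average log2 fragment/vehicle ratios by unpaired t-test, come from global-median-normalised Spectronaut label-free quantities. Proteins with ≥2 unique peptides were used.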

OTUD7B = target: T2, OTUD7B (UniProt Q6GQQ9)
T2 sequence (whole entry): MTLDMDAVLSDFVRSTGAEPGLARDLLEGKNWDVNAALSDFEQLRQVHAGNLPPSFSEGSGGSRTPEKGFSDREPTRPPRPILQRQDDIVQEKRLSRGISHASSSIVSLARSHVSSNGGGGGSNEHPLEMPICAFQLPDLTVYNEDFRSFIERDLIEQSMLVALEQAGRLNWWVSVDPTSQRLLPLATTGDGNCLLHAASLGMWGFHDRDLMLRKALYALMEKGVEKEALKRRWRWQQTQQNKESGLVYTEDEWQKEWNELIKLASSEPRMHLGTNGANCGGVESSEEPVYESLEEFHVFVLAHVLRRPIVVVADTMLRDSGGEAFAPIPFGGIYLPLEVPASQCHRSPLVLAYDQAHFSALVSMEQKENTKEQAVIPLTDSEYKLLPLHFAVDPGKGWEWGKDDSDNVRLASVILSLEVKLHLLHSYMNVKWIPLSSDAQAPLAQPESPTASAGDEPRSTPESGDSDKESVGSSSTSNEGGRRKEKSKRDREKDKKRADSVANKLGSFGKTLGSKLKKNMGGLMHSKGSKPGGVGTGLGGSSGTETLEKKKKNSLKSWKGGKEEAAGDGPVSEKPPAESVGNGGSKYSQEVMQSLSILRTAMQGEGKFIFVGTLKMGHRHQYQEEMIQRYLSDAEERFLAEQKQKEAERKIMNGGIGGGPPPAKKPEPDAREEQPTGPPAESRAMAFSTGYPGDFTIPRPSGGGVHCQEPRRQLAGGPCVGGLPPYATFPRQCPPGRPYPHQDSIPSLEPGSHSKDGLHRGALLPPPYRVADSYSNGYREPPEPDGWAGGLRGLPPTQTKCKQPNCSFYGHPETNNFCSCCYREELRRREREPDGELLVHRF
Outline: as §1

PRPF8 = PRPF8 (UniProt Q6P2Q9)
Outline: as §1

PSMD7 = target: T3, PSMD7 (UniProt P51665)
T3 sequence (whole entry): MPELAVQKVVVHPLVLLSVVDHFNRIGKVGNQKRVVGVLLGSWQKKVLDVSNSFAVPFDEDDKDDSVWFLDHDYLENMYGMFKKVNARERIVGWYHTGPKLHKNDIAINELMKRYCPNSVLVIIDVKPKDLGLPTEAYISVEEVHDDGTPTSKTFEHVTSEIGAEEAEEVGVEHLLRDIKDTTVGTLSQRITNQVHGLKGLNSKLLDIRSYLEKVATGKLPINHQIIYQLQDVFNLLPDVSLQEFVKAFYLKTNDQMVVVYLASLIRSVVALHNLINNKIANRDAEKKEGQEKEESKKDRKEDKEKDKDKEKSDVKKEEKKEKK
Outline: as §1

UCHL1 = UCHL1 (UniProt P09936)
Outline: as §1

UCHL3 = target: T4, UCHL3 (UniProt P15374)
T4 sequence (whole entry): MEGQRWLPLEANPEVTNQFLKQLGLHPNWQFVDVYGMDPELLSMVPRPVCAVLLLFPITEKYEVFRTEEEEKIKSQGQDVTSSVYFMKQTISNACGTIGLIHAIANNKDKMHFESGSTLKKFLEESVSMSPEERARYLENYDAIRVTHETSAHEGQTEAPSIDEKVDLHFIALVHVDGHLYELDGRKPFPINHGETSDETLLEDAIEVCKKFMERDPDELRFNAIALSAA
Outline: as §1

UCHL5 = target: T5, UCHL5 (UniProt Q9Y5K5)
T5 sequence (whole entry): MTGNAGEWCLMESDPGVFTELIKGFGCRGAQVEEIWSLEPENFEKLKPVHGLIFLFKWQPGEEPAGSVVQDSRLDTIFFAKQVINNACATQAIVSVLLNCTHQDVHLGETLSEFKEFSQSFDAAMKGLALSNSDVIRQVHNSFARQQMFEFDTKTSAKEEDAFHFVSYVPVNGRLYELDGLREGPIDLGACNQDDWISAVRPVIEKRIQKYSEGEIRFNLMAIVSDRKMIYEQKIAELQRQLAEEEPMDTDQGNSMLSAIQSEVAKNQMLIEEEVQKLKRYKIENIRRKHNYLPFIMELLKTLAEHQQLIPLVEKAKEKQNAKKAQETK
Outline: as §1

USP10 = USP10 (UniProt Q14694)
Outline: as §1

USP15 = target: T6, USP15 (UniProt Q9Y4E8)
T6 sequence (whole entry): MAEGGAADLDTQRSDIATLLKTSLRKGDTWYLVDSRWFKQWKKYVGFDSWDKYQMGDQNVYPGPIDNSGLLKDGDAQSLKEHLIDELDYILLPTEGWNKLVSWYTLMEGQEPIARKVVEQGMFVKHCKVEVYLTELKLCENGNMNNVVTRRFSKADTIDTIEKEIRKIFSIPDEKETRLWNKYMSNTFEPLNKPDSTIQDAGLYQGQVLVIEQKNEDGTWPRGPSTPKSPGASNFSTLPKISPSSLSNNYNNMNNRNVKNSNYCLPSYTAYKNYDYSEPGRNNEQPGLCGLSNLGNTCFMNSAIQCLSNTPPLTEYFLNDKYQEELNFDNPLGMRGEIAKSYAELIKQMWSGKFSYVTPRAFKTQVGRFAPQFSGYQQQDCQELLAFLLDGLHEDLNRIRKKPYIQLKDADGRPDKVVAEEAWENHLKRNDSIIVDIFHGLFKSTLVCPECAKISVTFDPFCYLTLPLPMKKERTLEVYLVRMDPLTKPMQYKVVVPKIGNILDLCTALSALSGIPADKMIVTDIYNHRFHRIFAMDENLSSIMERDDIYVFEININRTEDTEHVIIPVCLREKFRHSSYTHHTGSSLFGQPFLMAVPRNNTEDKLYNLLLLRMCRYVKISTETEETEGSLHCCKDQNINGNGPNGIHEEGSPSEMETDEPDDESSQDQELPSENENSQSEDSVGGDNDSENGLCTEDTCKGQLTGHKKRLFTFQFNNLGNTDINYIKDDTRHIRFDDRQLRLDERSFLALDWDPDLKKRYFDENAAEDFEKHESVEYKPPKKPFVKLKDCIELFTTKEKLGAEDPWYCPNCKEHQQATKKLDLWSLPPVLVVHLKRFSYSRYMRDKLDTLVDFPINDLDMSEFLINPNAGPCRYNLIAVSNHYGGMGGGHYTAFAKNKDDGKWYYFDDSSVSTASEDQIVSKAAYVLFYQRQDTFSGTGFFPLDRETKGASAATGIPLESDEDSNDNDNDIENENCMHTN
Outline: as §1

USP16 = USP16 (UniProt Q9Y5T5)
Outline: as §1

Measured: log2 ratio of Biotin-Ahx-Ub-VS probe labelling

USP10, sequence (Q14694 whole entry): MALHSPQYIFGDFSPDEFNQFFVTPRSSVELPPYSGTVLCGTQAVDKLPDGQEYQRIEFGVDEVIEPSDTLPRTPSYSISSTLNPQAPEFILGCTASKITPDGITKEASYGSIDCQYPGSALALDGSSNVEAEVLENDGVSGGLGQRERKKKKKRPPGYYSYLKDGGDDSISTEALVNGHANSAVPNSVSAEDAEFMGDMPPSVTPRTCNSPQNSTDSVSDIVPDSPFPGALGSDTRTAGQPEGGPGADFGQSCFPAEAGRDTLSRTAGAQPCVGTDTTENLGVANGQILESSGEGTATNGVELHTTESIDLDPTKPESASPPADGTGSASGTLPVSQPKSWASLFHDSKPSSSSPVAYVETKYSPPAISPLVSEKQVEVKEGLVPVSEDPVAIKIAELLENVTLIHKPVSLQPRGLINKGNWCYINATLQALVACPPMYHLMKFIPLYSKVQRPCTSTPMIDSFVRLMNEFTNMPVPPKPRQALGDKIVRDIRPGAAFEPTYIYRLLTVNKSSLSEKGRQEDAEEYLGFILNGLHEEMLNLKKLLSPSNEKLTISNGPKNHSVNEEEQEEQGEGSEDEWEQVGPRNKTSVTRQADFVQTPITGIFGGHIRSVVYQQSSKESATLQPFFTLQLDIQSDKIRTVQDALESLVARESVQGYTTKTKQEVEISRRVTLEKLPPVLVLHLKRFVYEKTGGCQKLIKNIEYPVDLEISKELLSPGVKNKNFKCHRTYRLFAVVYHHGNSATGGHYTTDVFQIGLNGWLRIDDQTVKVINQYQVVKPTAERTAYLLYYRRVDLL
UCHL1, sequence (P09936 whole entry, looked up): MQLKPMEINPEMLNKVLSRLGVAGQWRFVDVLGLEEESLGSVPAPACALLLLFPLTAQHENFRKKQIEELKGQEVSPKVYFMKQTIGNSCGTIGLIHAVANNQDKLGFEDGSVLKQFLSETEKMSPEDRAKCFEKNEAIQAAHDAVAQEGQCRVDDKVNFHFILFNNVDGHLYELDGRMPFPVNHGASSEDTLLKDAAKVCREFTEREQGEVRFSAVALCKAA
USP16, sequence (Q9Y5T5 whole entry, looked up): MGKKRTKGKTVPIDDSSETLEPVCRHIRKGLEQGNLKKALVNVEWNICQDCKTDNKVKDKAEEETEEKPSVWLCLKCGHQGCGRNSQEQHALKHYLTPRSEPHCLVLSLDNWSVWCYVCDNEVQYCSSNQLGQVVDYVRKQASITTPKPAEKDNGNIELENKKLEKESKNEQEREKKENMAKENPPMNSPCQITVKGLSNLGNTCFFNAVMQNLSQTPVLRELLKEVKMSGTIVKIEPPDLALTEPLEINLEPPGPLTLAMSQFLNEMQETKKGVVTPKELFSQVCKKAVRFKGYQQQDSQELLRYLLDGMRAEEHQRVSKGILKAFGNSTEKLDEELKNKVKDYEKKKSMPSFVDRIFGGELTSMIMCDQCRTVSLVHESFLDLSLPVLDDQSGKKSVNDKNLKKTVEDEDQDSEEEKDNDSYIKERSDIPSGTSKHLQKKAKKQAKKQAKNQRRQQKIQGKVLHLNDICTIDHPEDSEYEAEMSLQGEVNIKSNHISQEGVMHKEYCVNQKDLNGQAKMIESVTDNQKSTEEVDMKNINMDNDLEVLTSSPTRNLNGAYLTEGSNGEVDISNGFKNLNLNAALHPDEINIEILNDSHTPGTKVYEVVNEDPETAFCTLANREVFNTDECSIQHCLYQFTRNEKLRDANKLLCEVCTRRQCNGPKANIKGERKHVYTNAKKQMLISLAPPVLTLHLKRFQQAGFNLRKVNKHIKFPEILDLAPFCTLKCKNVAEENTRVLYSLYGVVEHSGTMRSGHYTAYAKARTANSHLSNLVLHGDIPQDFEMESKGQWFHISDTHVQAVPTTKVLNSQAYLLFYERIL

Cc1ccn2cc(CNC(=O)CCl)nc2c1.Cl
inactive: OTUD6B -0.283 | OTUD7B -0.682 | PRPF8 0.0356 | PSMD7 -0.104 | UCHL1 -0.67 | UCHL3 -0.0928 | UCHL5 -0.311 | USP10 0.0849 | USP15 -0.244 | USP16 0.0424
